# Assay results: PubChem BioAssay (NCATS)
# Results filed as inconclusive are left out. Unmarked numbers belong to inactive results. Calls of active or inactive are those of the source. The call rests on the fitted dose curve; in most records, active means well fitted inhibition curve with a large enough effect; inconclusive means small, poorly fitted or top-dose-only effect; inactive means flat fitted curve, though single readings scatter. Where a SMILES comes first, the peptide text is derived from it. [ ]: non-standard residue; d: D form. pGlu = O=C1CC[C@@H](C(=O)O)N1; Thz = O=C(O)[C@@H]1CSCN1
# Target: Calcium and integrin-binding protein 1 (Homo sapiens) (UniProt Q99828)
# Sequence (Q99828 whole entry, looked up): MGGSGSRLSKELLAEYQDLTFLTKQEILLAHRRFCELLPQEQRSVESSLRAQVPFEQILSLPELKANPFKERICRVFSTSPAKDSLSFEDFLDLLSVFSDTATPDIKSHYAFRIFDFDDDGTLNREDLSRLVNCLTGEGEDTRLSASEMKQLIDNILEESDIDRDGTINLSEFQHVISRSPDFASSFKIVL
# Assay: Primary qHTS for Identification of Calcium Integrin Binding Protein 1 (CIB1) Competitor (AID 1508620);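 on activity change, negative = inhibition: GST tagged CIB1 binding a fluorescein labelled alphaIIb integrin peptide tracer; top concentration of the series differs between compounds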
# Settings: CIB1-GST / FITC-alphaIIb peptide fluorescence polarization; series mostly up to 114 µM; activity change, negative = inhibition: at the top concentration
# Source text: Assay Provider: Ulhas P. Naik, PhD Sidney Kimmel Medical College Thomas Jefferson University, Philadelphia, PA Primary function of platelets is to maintain hemostasis. At the site of vascular injury, platelets adhere to adhesive proteins such as collagen and von Willebrand factor. Adherent platelets are activated and generate soluble platelet agonists such as thrombin, ADP and thromboxane A2. Following exposure of circulating platelets to these agonists, results in platelet shape change, granule secretion and activation of platelet integrin alphaIIb-beta3. Ligand binding to activated integrin alphaIIb-beta3 triggers outside-in signaling, leading to platelet aggregation, stabilization of platelet plug, and clot retraction. Upon atherosclerotic plaque rupture also causes platelet plug formation, which underlies a number of cardiovascular diseases such as myocardial infraction and stroke. A number of anti-platelet drugs such as aspirin, clopidogrel, prasugrel, vorapaxar, and eptifibatide are currently available to prevent the thrombotic complications. However, these anti-platelet agents have several limitations including inherent variability in individual responses, developing resistance, and serious bleeding side effects. For these reasons they are not suitable for long-term protection. Based on the experiences with current anti-platelet drugs, it appears that the most useful therapeutic approach is to intersect the secondary responses such as integrin outside-in signaling or recruitment of platelets by TxA2 and secreted ADP. Compounds, which can largely preserve the primary hemostatic function of platelets but inhibit secondary response will be most desired therapeutic agents for treatment of cardiovascular disease. CIB1 is a calcium integrin binding protein, which specifically interact with the alphaIIb subunit of integrin alphaIIb-beta3. Binding of CIB1 to alphaIIb regulates the outside-in signaling in platelets, which is needed for thrombus stabilization and thrombus growth. […] Therefore, we propose that discovery of a small molecule that can prevent the association of CIB1 and alphaIIb-beta3 will be a potential anti-platelet agent that can block the thrombus formation without undue effect on hemostasis. Reference: [1] Naik MU, Nigam A, Manrai P, et al. CIB1 deficiency results in impaired thrombosis: the potential role of CIB1 in outside-in signaling through integrin alpha IIb beta 3. J Thromb Haemost.
# PROTOCOL TABLES SEQUENCE No. (1, 2, 3, etc.); […] (e.g., Cells, Incubation, Reagent, etc.); VALUE and DESCRIPTION. 1; Reagent; 3 uL; Protein or buffer (4/3x) 2; Compound; 46 nL; Control inhibitor / compound library 3; Time; 15 min; Room temperature incubation 4; Reagent; 1 uL; Fluorescent labeled peptide (4x) 5; Time; 1000 rpm; Centrifuge 6; Time; 15 min; Room temperature incubation 7; Detection; Ex 480/ Em 540; ViewLux Fluorescence Read NOTES (numbers refer to sequence above) 1; Protein Mixture: C1B1-GST (final concentrations of 1 uM). […] 3; Room temperature incubation. 4; Fluorescent Labeled Peptide: FITC-aIIb (final concentration of 100 nM). Sequence of alphaIIb peptide: Acetyl-[…]-FITC (purity is 95.83%). 5; Centrifuge 1000 rpm (164 g) for 15 seconds. 6; Room temperature incubation. 7; ViewLux Fluorescent Polization Read: excitation = 480(20) / emission = 540(25) S and P; FITC Dichroic mirror.
# On the % scale 0 is the no-effect control and ±100 the full control effect; potency means the concentration at half of the fitted maximal effect.
Compound,"activity change, negative = inhibition",Potency
Nc1ccc(C(=O)O)c(O)c1,-4.11%,
S=c1[nH]c2ccccc2s1,-15% [at 228 µM],
O=[N+]([O-])c1ccc(CNc2nc(NCc3cccc(C(F)(F)F)c3)nc3nc[nH]c23)cc1,-19.3%,
CC(C(=O)O)c1ccc2c(c1)[nH]c1ccc(Cl)cc12 (stereo not given),,inactive
COc1cc(CNC(=O)CCCC/C=C/C(C)C)ccc1O,5.16%,
Cc1ccc(O)c(-n2nc3ccccc3n2)c1,0.0375%,
CCCOC(=O)c1ccc(O)cc1,6.54% [at 228 µM],
Nc1nc2ccc([N+](=O)[O-])cc2s1,-5.37% [at 228 µM],
CN1[C@@H]2CC[C@H]1CC(OC(c1ccccc1)c1ccccc1)C2 (stereo not given in full),-1.59%,
CCCCCCOc1ccccc1C(N)=O,1.93%,
COc1ccc(/C=C/C(=O)Nc2ccccc2C(=O)O)cc1OC,-20%,
Cc1nc2ccccc2n1Cc1ccc(Cl)cc1,3.97%,
C=CCCCCCCCCC(=O)O,-3.3%,
CC(C)OC(=O)c1cc(C(=O)OC(C)C)cc([N+](=O)[O-])c1,-6.53% [at 228 µM],
NS(=O)(=O)c1ccc(-n2nc(C(F)(F)F)cc2-c2ccc(Cl)cc2)cc1,-2.11%,
O=C(O)c1ccccc1Nc1cccc(C(F)(F)F)c1,-4.82%,
O=C(CCN1CCN(CCO)CC1)N1c2ccccc2Sc2ccc(C(F)(F)F)cc21,-4.37%,
Clc1ccccc1-c1nc(-c2ccncc2)no1,0.825%,
CCCCCCCCCCCCOCCO,-4.09%,
CC(C(=O)O)c1ccc(C(=O)c2cccs2)cc1 (stereo not given),6.02%,

Compound,"activity change, negative = inhibition",Potency
O=C1CC[C@@H](C(=O)N2CSC[C@H]2C(=O)O)N1 ([pGlu]-[Thz]-OH),0.454%,
O=C(O)[C@H](CC(=O)N1C[C@H]2CCCC[C@H]2C1)Cc1ccccc1,2.11%,
COC(=O)c1nc(Cl)c(Cl)nc1N,-18.4%,
CN1CCN(c2cc3c(nn2)Oc2ccccc2N3C)CC1,7.77% [at 57.7 µM],
Cc1ccc(C(=O)c2ccc(CC(=O)O)n2C)cc1,-2.52%,
O=C(O)/C=C\C(=O)O,2.98%,
CCCC(=O)OC[C@@H](OC(=O)CCC)[C@@H](OC(=O)CCC)[C@H](Cn1c2nc(=O)[nH]c(=O)c-2nc2cc(C)c(C)cc21)OC(=O)CCC,,2820 nM (active)
CCCCCCCCCCCCCCCC(=O)OC(C)C,2.46%,
CC(C(=O)O)c1ccc(C(=O)c2ccccc2)s1 (stereo not given),1.55%,
C/C(=N\O)c1ccc(OCC(=O)N2CCCCC2)cc1,-0.95%,
c1ccc2sc(SSc3nc4ccccc4s3)nc2c1,4.15% [at 57.7 µM],
COC(=O)[C@H]1[C@H]2C[C@@H]3c4[nH]c5cc(OC)ccc5c4CCN3C[C@H]2C[C@@H](OC(=O)/C=C/c2cc(OC)c(OC)c(OC)c2)[C@@H]1OC,25% [at 30.2 µM],
CN(CCCOc1ccc(Cc2ccccc2)cc1)CCC(=O)O,5.13%,
CC(=O)SCC(CC(=O)c1ccc(C)cc1)C(=O)O (stereo not given),4.77%,
COC(=O)C1=C(C)NC(C)=C(C(=O)OCC(C)=O)C1c1ccccc1[N+](=O)[O-] (stereo not given),-18.1%,
C#CC1(O)CC[C@H]2[C@@H]3CCC4=CCCC[C@@H]4[C@H]3CC[C@@]21C (stereo not given in full),0.135%,
Cc1ccc2c(n1)Oc1ccc(C(C)C(=O)OCC(=O)N(C)C)cc1C2 (stereo not given),,inactive
C#C[C@]1(O)CC[C@H]2[C@@H]3CCc4cc(O)ccc4[C@H]3CC[C@@]21C,-145%,
O=C(O)Cc1cccc(-c2cc(CCCCCCc3ccc(O[C@H]4O[C@H](CO)[C@@H](O)[C@H](O)[C@@H]4O)c(-c4cccc(CC(=O)O)c4)c3)ccc2O[C@H]2O[C@H](CO)[C@@H](O)[C@H](O)[C@@H]2O)c1,-8.49% [at 1.07 µM],
CCN(CC)CCCCNc1ncc2cc(-c3c(Cl)cccc3Cl)c(NC(=O)NC(C)(C)C)nc2n1,0.706%,
